Source: PubChem BioAssay AID588463 (National Center for Advancing Translational Sciences (NCATS), 2011)
About 15 (1%) of roughly 1,200 compounds were called active. Not shown: some 7% with an inconclusive outcome. Calls come from the whole dose curve; as a rule, active = well fitted activation curve with a large enough effect; inconclusive = small, poorly fitted or top-dose-only effect; inactive = flat fitted curve, though single readings scatter. This excerpt belongs to a sample that is enriched for actives.

Biological target: Beta-2 adrenergic receptor (Homo sapiens) (UniProt P07550)
Sequence (P07550 whole entry, looked up): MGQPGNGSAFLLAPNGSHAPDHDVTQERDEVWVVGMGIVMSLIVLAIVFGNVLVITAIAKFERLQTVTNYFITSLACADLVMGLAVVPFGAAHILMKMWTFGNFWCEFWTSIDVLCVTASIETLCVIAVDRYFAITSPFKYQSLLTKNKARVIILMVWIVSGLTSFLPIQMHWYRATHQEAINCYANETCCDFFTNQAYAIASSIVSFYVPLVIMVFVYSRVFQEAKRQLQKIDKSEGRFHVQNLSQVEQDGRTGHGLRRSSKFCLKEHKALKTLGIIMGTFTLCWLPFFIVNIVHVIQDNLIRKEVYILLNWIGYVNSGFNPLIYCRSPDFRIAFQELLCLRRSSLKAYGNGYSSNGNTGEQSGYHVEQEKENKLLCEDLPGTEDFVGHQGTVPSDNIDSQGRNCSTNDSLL
Experiment: qHTS assay of beta-arrestin-biased ligands of beta2-adrenergic receptor: Hit Validation;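 for activation: plate controls were DMSO for no effect and maximal isoproterenol or metaproterenol response for full effect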
Conditions: cell-based beta-arrestin recruitment to beta2AR; Potency: activation; series mostly up to 46.1 µM; activation: at the top concentration
From the text: The concept of biased agonism is an emerging concept of molecular pharmacology which proposes that seven transmembrane receptors (7TMRs) or G protein-coupled receptors (GPCRs), exist in multiple signaling conformations and complexes and that ligands (either agonists or antagonists) can induce signaling biased responses for distinct signal transduction cascades.
Furthermore, accumulating evidence over the last decade has drawn attention to a novel function of beta-arrestins as signal transducers that scaffold various signaling molecules upon activation of 7TMRs. […] This beta-arrestin-biased signaling presumably leads to distinct physiological outcomes from those by G protein activation.
Additionally, the active receptor conformations which […] on this beta-arrestin signaling are likely different from those activating G protein signaling
The goal of this screening project will be to discover and optimize novel beta-arrestin-biased ligands for beta2-AR signaling. A luminescent cell-based assay for beta2-AR-mediated agonism, known as the Tango assay, has been validated in which ligand binding of a recombinant beta2-AR and subsequent recruitment of a recombinant beta-arrestin lead to the release of the transcriptional activator tTA, which upregulates transcription of a tTA-responsive luciferase gene.
NIH Molecular Libraries Probe Production Network [MLPCN]
NIH Chemical Genomics Center [NCGC]
PI: Bryan Roth (UNC) and Bob Lefkowitz (Duke)
NCGC Assay Protocol Summary:
Tango cells were dispensed into white, solid, tissue-culture-treated 1536-well plates at 1500 cells/well in DMEM, containing 1% fetal bovine serum (FBS). Then, 23 nL of compounds or DMSO were delivered to each well using a pin tool. Plates were incubated at 37 degrees C, 5% CO2 for 18 hr. Then 2.5 uL luminescent substrate mix (in-house prepared: 150 mM Tris-Cl, pH 7.6, 3 mM MgCl2, 1% Triton X-100, 5 mM DTT, 0.5 mM CoA, 0.15 mM ATP, 0.44 mM D-luciferin, final concentrations) was added to each well. Plates were then incubated for 15 minutes at room temperature, and subsequently measured on a ViewLux plate reader for luminescent signal using a clear filter with a 10 second exposure and 2x binning. The %Activity was determined from the corrected luminescence values.
Concentration-response curves were fitted to the signals arising from the resulting luminescence. The concentration-effect curves were then classified based on curve quality (r2), response magnitude and degree of measured activity, and compounds were subsequently categorized based on their curve class.
Keywords: biased agonism, beta2-AR, beta-arrestin, GPCR, 7TMR, Tango, luminescence, MLSMR, MLPCN, NIH Roadmap, qHTS, NCGC
Potency is the fitted concentration of half-maximal effect.

activation, inactive:
COc1ccc(N(C(=O)CCl)C(C)(C(=O)Nc2c(C)cccc2C)c2ccccn2)cc1 (configuration not stated) 0.0836%
CCCCCOCC1CC(C/C(C)=N/NC(N)=S)C(=O)O1 (configuration not stated) -1.64%
CCC1(C)Cc2ccccc2C(=S)N1 (configuration not stated) -3.36%
O=C(Oc1c(CN2CCOCC2)cc(Cl)c2cccnc12)c1ccccc1Br 7.38%
CC(=O)c1sc(Nc2nc3ccc(F)cc3s2)nc1C -2.59%
COC(=O)N1C(=O)[C@@](c2ccc(OC)cc2)(C(C)C)N1C(=O)OC -0.416%
C/C(CCC1CC(C)(C)OC1=O)=N\NC(N)=S (configuration not stated) -4.39%
CN=C(c1ccc(C)cc1)n1c(=S)nc(-c2ccc(C)cc2)n(C)c1=S -2.89%
Cc1ccc(S(=O)(=O)N(CC(=O)N/N=C/c2ccco2)c2cc(Cl)cc(Cl)c2)cc1 0.42%
CCOC(=O)n1c(=O)oc2cc(S(=O)(=O)N3CCCCC3)ccc21 -4.09%
O=[N+]([O-])c1ccc(/C=C2\CCC(C3=CCCC3)=C2N2CCOCC2)cc1 -1.92%
COc1cc(-c2nc(-c3ccccc3)c(-c3cc([N+](=O)[O-])ccc3C)[nH]2)cc(OC)c1OC -0.686%
NC(=S)n1[nH]c(-c2ccc([N+](=O)[O-])cc2)c(N=Nc2cccc([N+](=O)[O-])c2)c1=O -5.18%
CN(Cc1ccccc1)C(=O)CN1C(=O)c2ccccc2C1=O -3.09%
CCCCOc1ccc(C(O)(CCC)CCN2CCOCC2)cc1 (configuration not stated) -1.83%
O=C(Nc1cnccn1)c1ccc(Cl)cc1 -1.39%
CCCCC(=O)/C=C/n1c(=S)oc2ccccc21 -2.45%
Cc1noc(/C=C/c2ccco2)c1S(=O)(=O)N1CCC(C(=O)N2CCc3ccccc3C2)CC1 -3.07%
COc1ccc(OC)c(NC(=O)Cn2c(CCC(=O)O)ccc2-c2ccccc2)c1 -1.92%
COc1ccc(C2=NN(C(=O)/C=C/c3ccccc3)C(c3ccccc3)C2)c(OC(C)=O)c1 (configuration not stated) 1.88%
CC(=O)/C(=N\Nc1ccc(Cl)cc1Cl)Sc1cccc2cccnc12 -3.04%
CCn1nnnc1SCC(=O)Nc1nc2ccc(OC)cc2s1 -0.634%
CC(=O)N1CCN(CC(=O)c2ccc(Br)cc2)CC1 -1.68%
Cc1cc(C)n(-c2nc(NC(C)C)nc(NC(C)C)n2)n1 -3.01%
COc1ccc2c(c1)c(=O)c(C(=O)c1ccccc1)cn2Cc1ccc(C)cc1 -0.974%
COc1ccc(/C=N/OC/C(O)=C(\C#N)c2nc3ccccc3[nH]2)cc1OC -2.21%
Cc1cc(/C=N/NC(N)=S)c(C)n1-c1ccc(Br)cc1 -2.46%
CCCCOc1ccc(NC(=O)CSc2cccc3cccnc23)cc1 -0.82%
FC(F)(F)c1cc(Nc2ccccc2)nc(-c2ccccn2)n1 -0.114%
CCOc1ccc(/C=N/NC(=O)Cc2csc(Nc3cccc(C(F)(F)F)c3)n2)c(OCC)c1 4.88%
FC(F)(F)c1cnc(N2CCSCC2)c(Cl)c1 -6.12%
O=C(NCCOc1cccnc1)C1CCC(=O)N(Cc2ccccc2F)C1 (configuration not stated) -3.24%
S=C(N/N=C/c1ccco1)NC1CC2CCC1C2 (configuration not stated) -2.42%
CCOc1ccccc1C1C2CCCCC2(O)CCN1C(=O)c1cccs1 (configuration not stated) 5.71%
CCN(CC)CCC(=O)N1c2ccccc2Sc2ccc(NC(=O)OC)cc21 -1.25%
CS(=O)(=O)Nc1ccc(-c2cn3cccnc3n2)cc1 -3.46%
CCN1C(=O)C(CC(=O)Nc2ccc(OC)cc2)N(CCN2CCOCC2)C1=S (configuration not stated) -0.784%
COC(=O)CSc1ccc2nnc(-c3ccc(OC)c(OC)c3)n2n1 -2.65%
CC(=O)Oc1ccc2cc(-c3ccccc3)c(=O)oc2c1 -2.83%
Cc1nc(COC(=O)c2ccc(S(=O)(=O)N3CCCC3)cc2)cs1 -0.855%
CN1CCN(C(c2cccnc2)c2ccc3cccnc3c2O)CC1 (configuration not stated) -0.879%
CCOC(=O)c1cccc(NC(=O)c2cncc(Br)c2)c1 -2%
COC(=O)c1cc(Br)c(=O)n(CCc2ccc(O)cc2)c1 -1.68%
CC(C)(O)C(=O)NN(C(=O)c1ccccc1)c1ccc2ccccc2c1 -2.62%
CCOC(=O)C(Sc1cc(-c2ccccc2)nc2ncnn12)C(C)=O (configuration not stated) -1.39%
CCOc1ccc(/C=N/NC(=S)NC2CC3CCC2C3)cc1 (configuration not stated) -0.951%
COC(=O)C1=C(C)NC(=S)NC1c1ccc(-c2cc(Cl)ccc2Cl)o1 (configuration not stated) -1.05%
CCC1CCCCN1CC(=O)Nc1cc(C)nn1-c1nc(C)cc(C)n1 (configuration not stated) -2.24%
C/C=C/C=N/NC(=O)CN(c1ccc(Br)cc1)S(=O)(=O)c1ccccc1 -3.32%
C=CCNC(=S)N/N=C/c1ccc(-c2cc(Cl)ccc2Cl)o1 -2.16%
CCNC(=S)N/N=C/c1cccs1 -3.28%
CC1S/C(=N/N=C2CCCCC2)NC1=O (configuration not stated) -1.28%
CCOC(=O)C1=C(C)N=c2s/c(=C3/C(=O)Nc4ccccc43)c(=O)n2C1c1ccc(C)cc1 (configuration not stated) -2.56%
CCc1cc(=O)oc2cc3occ(C)c3cc12 -1.07%
CNc1cc(C)nc(-n2nc(C)cc2C)n1 0.533%
CC(=O)c1ccc(N2CCN(C(=O)C3CCCN(S(=O)(=O)c4c(C)[nH]c(=O)[nH]c4=O)C3)CC2)cc1 (configuration not stated) -4.9%
CCOc1ccc(N(CC(=O)Nc2cccnc2)S(=O)(=O)c2ccc(C)cc2)cc1 -4%
Cc1cccc(NC(=S)NC2CCCC2)n1 -2.16%
CC1=NN(C(N)=S)C(=O)C1N=Nc1ccc([N+](=O)[O-])cc1 (configuration not stated) -2.82%

Potency, active:
CCC(=O)N1CCC2(CC1)Oc1ccc(Cl)cc1C(=O)C21CC(c2ccccc2)=NO1 (configuration not stated) 20.6 µM
COc1ccc(Cl)cc1C(Nc1cccnc1)c1ccc2cccnc2c1O (configuration not stated) 16.4 µM
Cc1ccc(-n2c(SCC(=O)NCc3ccco3)nc3c(sc4ccccc43)c2=O)cc1 13 µM
